PI4K2A block = PI4K2A (human) kinase inhibition; Q9BTU6; purified PI4K2A, ADP-Glo luminescence, 1 h; hits give low values; activity change, negative = inhibition, % at 76.9 µM; hit rate 0.13% among 420,000; AID 1346378; in the data active means activity change below about -50%; inconclusive means mostly about -30% to -49%;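 further: -100% = wells without enzyme as full effect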
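In this quantitative HTS, ADP production by PI4K2A was quantified luminescently after 1 h at ambient temperature; 100 microM adenosine served as plate-quality control.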
Pol beta inh = DNA polymerase beta (human) inhibition; hit rate 1.3% among 340,000; Pol beta primer extension/strand displacement, fluorescence kinetic; Potency, µM (titrated, usually from 114 µM), without a hit: at the top dose activity change, negative = inhibition, usual class: inhibitors; P06746; further: potency means the concentration at half of the fitted maximal effect; on the % scale 0 is the no-effect control and ±100 the full control effect
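Enzyme-only controls used 10 nM Pol beta; buffer lacking enzyme served as negative control. Compound preincubated 15 min, then 50 nM substrate added; 0 and 10 min reads at room temperature.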
POLH inh = inhibitors of human DNA polymerase eta. Q9Y253. recombinant Pol eta, fluorescent DNA replication assay. Potency, µM (doses to about 114 µM), for the others: top-dose activity change, negative = inhibition, usual class: inhibitors. hit rate 1.2% among 390,000. AID 588591; further: potency means the concentration at half of the fitted maximal effect; on the % scale 0 is the no-effect control and ±100 the full control effect
Target sequence (Q9Y253 whole entry, looked up): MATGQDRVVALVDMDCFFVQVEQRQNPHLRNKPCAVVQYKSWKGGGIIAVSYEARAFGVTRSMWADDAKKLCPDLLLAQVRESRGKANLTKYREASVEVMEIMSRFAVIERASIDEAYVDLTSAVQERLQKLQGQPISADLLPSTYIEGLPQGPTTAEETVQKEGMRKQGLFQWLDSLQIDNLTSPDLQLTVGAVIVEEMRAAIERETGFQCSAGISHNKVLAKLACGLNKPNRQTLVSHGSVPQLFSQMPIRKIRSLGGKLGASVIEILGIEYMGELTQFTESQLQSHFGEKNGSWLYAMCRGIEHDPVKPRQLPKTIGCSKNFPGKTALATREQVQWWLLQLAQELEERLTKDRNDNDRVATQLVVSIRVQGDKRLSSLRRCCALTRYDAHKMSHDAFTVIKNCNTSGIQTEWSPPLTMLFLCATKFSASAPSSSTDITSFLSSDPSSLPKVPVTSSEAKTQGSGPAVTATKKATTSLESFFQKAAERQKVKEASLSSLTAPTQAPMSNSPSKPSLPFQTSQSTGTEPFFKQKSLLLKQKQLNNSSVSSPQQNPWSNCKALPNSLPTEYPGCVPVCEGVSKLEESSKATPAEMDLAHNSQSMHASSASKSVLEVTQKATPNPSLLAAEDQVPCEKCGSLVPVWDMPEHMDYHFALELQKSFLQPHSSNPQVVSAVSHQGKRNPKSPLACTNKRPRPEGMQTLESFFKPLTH
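Pol eta (10 nM) was preincubated with compounds for 15 min at room temperature, after which fluorescent replication substrate (50 nM final) was added to start the reaction. Fluorescence was read kinetically at 0 and 10 min.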
POLK inh = blocks human DNA polymerase kappa activity | hit rate 0.53% among 400,000 | purified Pol kappa, fluorescent DNA synthesis assay, 10 min | AID 588579 | Potency, µM (highest dose often 107 µM), inactives show at the highest dose activity, negative = inhibition, usual class: inhibitors; further: potency means the concentration at half of the fitted maximal effect; on the % scale 0 is the no-effect control and ±100 the full control effect
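10 nM Pol kappa was preincubated with compounds for 15 min at room temperature. Reaction started with 50 nM (final) substrate. Fluorescence read kinetically at 0 and 10 min.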
PI5P4K alpha inh = inhibitors of human PI5P4K alpha | PI5P4Kalpha enzyme, ADP-Glo luminescence, 60 min; hits give low values | max response, % | hit rate 1.2% among 330,000 | AID 652105; active means max response of -50% or lower; inconclusive means between -30% and -50%; inactive means -30% or higher; further: value at the top dose of about 77 µM; on the % scale 0 is the no-effect control and ±100 the full control effect
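PI5P4Kalpha ADP-Glo assay; 5 microM ATP final; 60 min RT reaction; HEPES pH 7.4/EGTA/CHAPS, 5% DMSO; controls lacking substrate or enzyme; luminescent end-point.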
Pol iota inh = inhibitors of human DNA polymerase iota; Q9UNA4; Pol iota fluorescent replication assay, 10 min; Potency, µM (highest dose often 115 µM), for the others: top-dose activity, negative = inhibition, actives largely listed as inhibitors; hit rate 1% among 390,000; AID 588590; further: potency means the concentration at half of the fitted maximal effect
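Fluorescent replication assay read twice, at 0 min and 10 min after adding 50 nM (final) substrate. Enzyme (10 nM) and compounds were first incubated 15 min at room temperature; enzyme-free buffer wells were negative controls.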
* = called active by the depositor; ? = inconclusive; nt = not tested or not shown; ! = a repeat was not active; [ ] = remark or other dose. This is a sample that favours compounds with a hit; in the whole collection about 2.8% have one here. Unless noted, the call rests on the fitted dose curve; in most records, active means well fitted inhibition curve with a large enough effect; inconclusive means small, poorly fitted or top-dose-only effect, or another doubt; inactive means no such curve, though single readings can be large or run the other way.

SMILES	PI4K2A block	Pol beta inh	POLH inh	POLK inh	PI5P4K alpha inh	Pol iota inh
O=c1nccc(N/N=C/c2ccccc2O)[nH]1	-52.9*	0.9%	-4.6%	5.4%	-24.5	52.3%
N#Cc1ccsc1NC(=O)COC(=O)c1ccc(Br)o1	-18.5	nt	?	-41.8%	?	25.1µM*
NC(=O)[C@@H]1CCCN1C(=O)C(Cc1cnc[nH]1)NC(=O)C1CCC(=O)N1 (stereo partly drawn)	nt	nt	nt	15.5%[60.1 µM]	nt	nt
Cc1ccc(-c2ccc(C(=O)Nc3ccccc3)o2)c2ccccc12	-55.3*	14.2%	-17.3%	-4.3%	7.7	-2.5%
COc1cccc2cc(-c3csc(CCn4nc(C)cc4C)n3)c(=O)oc12	1.0	-1.8%	?	-15.7%	-15.7	8.5%
O=C(NCc1ccco1)c1ccc(C(F)(F)F)cc1	1.5	-5.6%	-8.5%	-0.2%	0.3	9.6%
CC(=O)Nc1cnc(-c2ccccc2O)cn1	-8.4	nt	nt	nt	-13.3	nt
CSc1ccc(/C=N/NC(=O)CN2CCN(Cc3ccccc3Cl)CC2)cc1	-4.6	0.199µM*	-9.8%	-5.8%	11.5	8.4%
N#CC(c1ccc(Cl)cc1)c1cccc(Cl)n1 (stereo not drawn)	-0.4	-16.1%	-10.6%	-16.8%	-1.8	24.3%
Cc1nnc(N2CCC(C(=O)NCc3ccc(F)cc3)CC2)c2nn(-c3ccc(Cl)cc3)c(C)c12	1.9	79.4µM*	-27.7%	-13.5%	nt	26.8%
CCOc1cc(C(=O)OCC(=O)NCc2ccco2)cc(OCC)c1OCC	-12.3	17.8µM*	?	?	?	?
O=C(CSc1c(Cl)cccc1Cl)NC1CCCc2ccccc21 (stereo not drawn)	4.4	?	?	0.0%	?	?
CCOc1ccc(CCNC(=O)c2cc3c(s2)-c2ccccc2OC3)cc1OCC	0.7	31.6µM*	-8.6%	-3.4%	nt	?
COc1ccc(Cn2c(NC(=O)c3ccccc3)nc(Cc3ccccc3)c2-c2ccccc2)c(OC)c1	1.5	nt	nt	nt	nt	nt
COc1ccc2cc3cc(C(=O)NC4CC4)sc3nc2c1	?	79.4µM*	-2.5%	-4.0%	-1.1	-20.3%
CC(C)(C)c1cc(C=O)cc(C(C)(C)C)c1O	1.1	nt	nt	nt	nt	nt
O=S(=O)(Nc1ccccc1N1CCCC1)c1ccccc1C(F)(F)F	0.3	nt	-9.7%	nt	1.5	nt
COc1ccccc1C1CC(c2ccccc2)=NN1S(=O)(=O)c1ccccc1 (stereo not drawn)	2.6	-5.2%	-4.2%	-15.0%	1.0	-2.6%
Cc1ccc(NC(=O)c2cc(N3C(=O)C=CC3=O)ccc2N2CCOCC2)cc1Cl	7.3	-1.6%	-16.8%	1.0%	-76.5*	22.6%
COc1ccc2nc(/C(C#N)=C\c3ccc(C(=O)O)cc3)[nH]c2c1	-3.1	-1.7%	22.4µM*	-19.5%	?	57.4%
CCCN1CCC(=O)N(CCC#N)CC1	nt	nt	nt	-4.0%	nt	12.8%
OC(C[n+]1c(Cl)ccc2ccccc21)c1ccccc1 (stereo not drawn)	nt	nt	nt	1.8%	nt	?
Nc1ccc(O)cc1	?	nt	nt	89.1µM*	nt	7.08µM*
CCCNC(=O)c1ccc(Cl)cc1Cl	8.8	20µM*	-28.0%	0.0%	3.0	3.7%
CCCCNS(=O)(=O)c1ccc2nc(-c3cccnc3)cc(C(=O)NCCCOCC)c2c1	-1.4	44.7µM*	-17.3%	-3.7%[60.1 µM]	nt	-14.7%
SMILES	PI4K2A block	Pol beta inh	POLH inh	POLK inh	PI5P4K alpha inh	Pol iota inh
COc1ccc(C(=O)N/N=C/c2ccc(OC(=O)c3cccs3)cc2)cc1	-5.8	32.1%	-7.4%	-3.0%	-0.4	-13.4%
CCCCC1=CC2=CC(=O)C(C)(OC(=O)c3cccs3)C(=O)C2=CO1 (stereo not drawn)	-17.1	nt	22.4µM*	?	-86.5*	?
Cc1ccc(C)c(NC(=O)CSc2nnc(-c3cc4occc4n3C)n2-c2ccccc2C)c1	-0.5	17.8%	-12.0%	4.0%	nt	13.9%
CC(C)n1c(=S)[nH]c2c1c(=O)[nH]c(=O)n2C	0.9	20.6%	-18.8%	-12.7%	-75.9*	19.3%
N/C(=N\OC(=O)c1cccc([N+](=O)[O-])c1)c1ccccn1	1.7	-8.8%	-10.9%	4.1%	-7.2	11.8%
CN(C)C(=O)c1cccc(-c2cnc3c(NC=O)cc(-c4ccccc4Cl)cn23)c1	-9.4	nt	nt	nt	-65.4*	nt
C=C1C=C(C)n2ncc(C(=O)Nc3cccc4cnccc34)c2N1	nt	nt	nt	?	nt	79.4µM*
Oc1ccc(-c2csc(Nc3cccc4ccccc34)n2)cc1O	-5.4	?	15.8µM*	50.1µM*	-54.7*	14.1µM*
COc1ccc2nc3sc(C(=O)NCCc4ccc(Cl)cc4)cc3cc2c1	3.2	?	4.7%	-6.8%	nt	-14.1%
OC1CCCN(Cc2ccc3ccc4cccc5ccc2c3c45)C1 (stereo not drawn)	2.3	39.8µM*	-10.6%	-13.9%	nt	?
Cc1ccc(C(=O)N2CC(=O)Nc3ccc(Br)cc3C2c2ccc(F)cc2)cc1C (stereo not drawn)	-1.9	-4.8%	-22.3%	-1.2%	nt	8.9%
COc1cc(OC)cc(C(=O)N[C@H](C(=O)OCC(=O)Nc2ccc(C(C)C)cc2)C(C)C)c1	-3.5	2.6%[57.1 µM]	-25.2%	-4.8%	18.6	51.5%
CNc1ncncc1-c1ccccc1C(F)(F)F	nt	nt	nt	5.8%[60.1 µM]	nt	nt
COc1cc(/C=N/NC(=O)c2ccc(-n3cccc3)cc2)ccc1O	2.1	12.6µM*	22.4µM*	?	?	89.1µM*
CC(=O)Nc1ccc2c(=O)n(-c3ccccc3)sc2c1	-6.9	nt	-13.2%	nt	-104.9*	nt
CCOc1ccc(Nc2nc(C)c(NC(=O)c3cccc(F)c3)c(Nc3ccc(OCC)cc3)n2)cc1	-2.4	-1.8%	-18.7%	14.3%	nt	?
O=C(NC1CCCCN(Cc2cccc(F)c2)C1=O)c1ccc(-c2ccccc2)cc1 (stereo not drawn)	-1.2	nt	nt	nt	nt	nt
Cc1sc2nc(SCC(=O)Nc3cccc(C(=O)O)c3)[nH]c(=O)c2c1C	-13.6	nt	?	-23.4%	-73.0*	?

Screening results: PubChem, National Center for Advancing Translational Sciences (NCATS)
